MEKK2 WT-MEK5: modulators of MEK5 binding to wildtype MEKK2, primary screen, biochemical, multiplex bead flow cytometry, Alexa488-MEK5 | Mitogen-activated protein kinase kinase kinase 2 (Homo sapiens), Q9Y2U5 | Alexa488-MEK5 binding to MEKK2 WT; actives lie on both sides | binding response (% of control), % at 10 µM | actives 1.1% (n = 290,000) | AID 1531, 2009; in the data active = binding response below about 67% or above about 130%
MEKK3 PB1 HTS: modulators of MEKK3-MEK5 PB1 binding, primary screen, biochemical, wildtype MEKK3, multiplex bead flow cytometry, Alexa488-MEK5; actives 1.4% (n = 290,000); binding response (% of control), % at 10 µM; Mitogen-activated protein kinase kinase kinase 3 (Homo sapiens), Q99759; bead-based flow cytometry, Alexa488-MEK5 binding to MEKK3; actives lie on both sides; 0 = blocked by unlabeled MEK5, 100 = vehicle; AID 1529, 2009;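 active = binding response more than 3 SD above or below the average of its plate-row segment, actives on both sides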;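 also: Alexa488 bead fluorescence after subtracting the streptavidin-only scavenger bead signal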
MEKK2 mut-MEK5: MEK5 binding signal on mutant MEKK2 PB1, primary screen, biochemical, multiplex bead flow cytometry, Alexa488-MEK5. actives 0.35% (n = 290,000). AID 1530, 2009. Alexa488-MEK5 binding to MEKK2 mutant. percent response, % at 10 µM; in the data active = percent response above about 24%, passing the limit was not always enough
GRK2 inh: compounds blocking aptamer binding on GRK2 – biochemical, human GRK2, bead flow cytometry, HTS, primary screen. inhibition of aptamer binding, % at 10 µM. FAM-aptamer displacement from GRK2. actives 0.59% (n = 330,000). AID 488847, 2010. Beta-adrenergic receptor kinase 1 (Homo sapiens), P25098;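 active = inhibition of aptamer binding above 40%, roughly 3 SD of noise, on plates passing a quality check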;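 also: median bead fluorescence of bound FAM aptamer so fluorescent compounds give negative values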
Target sequence (P25098 whole entry, looked up): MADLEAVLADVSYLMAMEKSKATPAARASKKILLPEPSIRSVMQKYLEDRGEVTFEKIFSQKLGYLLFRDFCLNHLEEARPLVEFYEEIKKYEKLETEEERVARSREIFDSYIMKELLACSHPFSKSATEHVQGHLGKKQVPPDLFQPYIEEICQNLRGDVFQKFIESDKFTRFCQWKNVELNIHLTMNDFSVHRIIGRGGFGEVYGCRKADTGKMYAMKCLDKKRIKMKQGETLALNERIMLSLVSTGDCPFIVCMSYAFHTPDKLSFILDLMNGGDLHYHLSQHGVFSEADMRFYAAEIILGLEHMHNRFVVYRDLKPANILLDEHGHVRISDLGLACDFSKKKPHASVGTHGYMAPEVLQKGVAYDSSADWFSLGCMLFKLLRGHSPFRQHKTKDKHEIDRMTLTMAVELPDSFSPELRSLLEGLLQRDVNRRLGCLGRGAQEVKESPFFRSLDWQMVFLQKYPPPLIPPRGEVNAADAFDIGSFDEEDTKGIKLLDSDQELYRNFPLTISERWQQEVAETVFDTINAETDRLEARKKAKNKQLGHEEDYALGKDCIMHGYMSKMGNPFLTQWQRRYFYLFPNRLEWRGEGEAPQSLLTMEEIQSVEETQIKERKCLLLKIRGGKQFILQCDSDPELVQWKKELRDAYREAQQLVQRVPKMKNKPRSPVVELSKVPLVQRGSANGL
GRK2 inh confirm: GRK2 aptamer-displacing inhibitors, retest, confirmation, biochemical, cherry pick 1, bead flow cytometry. shares compounds with GRK2 inh. bead-bound GRK2, FAM-aptamer displacement. aptamer displacement, % at 10 µM. actives 4% (n = 2,000). AID 504451, 2011;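 active = aptamer displacement above 40%, near three times the noise of non-fluorescent compounds, on plates passing quality checks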;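 also: negative values mostly reflect intrinsic compound fluorescence rather than true enhancement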
Aptamer quench SP: aptamer fluorescence quenching in GRK2 counter-screen. fluorescence response (% of DMSO), % at 10 µM. Carboxyfluorescein RNA aptamer on beads, flow cytometry quenching; active compounds read low. AID 504580. shares compounds with GRK2 inh. 2,000 tested, under 10 active;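 active = compounds that quench the bead-bound fluorescent RNA probe, cutting fluorescence to under half of the solvent control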;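 also: counterscreen run without GRK2 so only probe quenching by compound is measured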
GRK2 CP2: GRK2 aptamer-displacing inhibitors, hit retest, confirmation, biochemical, cherry pick 2, bead flow cytometry; shares compounds with GRK2 inh; AID 504782, 2011; inhibition of aptamer binding, % at 10 µM; 360 tested, under 10 active; bead-bound GRK2, FAM-aptamer displacement;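 active = inhibition of aptamer binding above 40%, about triple the noise seen with nonglowing compounds, on plates passing quality control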;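 also: negative values mostly come from compounds that fluoresce themselves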
FAM quench SP: quenches fluorescent RNA aptamer, GRK2 hit artifact. shares compounds with GRK2 inh. AID 588494. 360 tested, under 10 active. fluorescence response vs DMSO, % at 10 µM. carboxyfluorescein RNA aptamer beads, flow cytometry quenching; active compounds read low;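 active = response vs DMSO under 50%, meaning signal dropped by over half, treated as fluorescence quencher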;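 also: labelled aptamer on streptavidin beads without GRK2 as a quench counter-screen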
Each line names hits and unclear results; the compound was inactive in the other large screens (follow-up assays come after a bar, where shown). The list is not random: actives were taken first. Their share in the collection is about 2.5%.

CCOC(=O)CCN(Cc1ccccc1)S(=O)(=O)c1csc(C(N)=O)c1	none
CC(=O)N1CCOCCOCCOCC1	none
CC1(C)Cc2c(sc(NC(=O)c3ccco3)c2C#N)C(C)(C)N1	none
CC[C@H](C)/C=C/C1=CC2=C(Cl)C(=O)[C@@]3(C)OC(=O)C(C(=O)[C@H](C)[C@@H](C)O)=C3C2=CO1	GRK2 inh 69 | GRK2 inh confirm inactive | Aptamer quench SP inactive
Cc1ccc(NC(=O)c2cc(N3C(=O)C=CC3=O)ccc2N2CCOCC2)cc1Cl	GRK2 inh 71 | GRK2 inh confirm inactive | Aptamer quench SP inactive
O=C(Cc1cccs1)Nc1nc2c(ccc3ccccc32)s1	none | GRK2 CP2 inactive | FAM quench SP inactive
CN(Cc1ccccc1)Cc1nc2c(c(=O)n(C)c(=O)n2C)n1CCc1ccccc1	none | GRK2 inh confirm inactive | Aptamer quench SP inactive
Cc1ccnc(NS(=O)(=O)c2ccc(NC(=O)C3COc4ccccc4O3)cc2)n1 (stereo not drawn)	none
C#CCOCCOCCOCCNc1nc(N2CCN(C(=O)[C@H]([C@@H](C)CC)n3cc(CCCN=C(N)N)nn3)CC2)nc(N2CCN(C(=O)[C@H](C)n3cc(CCCN=C(N)N)nn3)CC2)n1	none (no result: GRK2 inh)
COc1ccccc1Oc1c(C)oc2c(CN3CCOCC3)c(O)ccc2c1=O	GRK2 inh 58 | GRK2 inh confirm inactive | Aptamer quench SP inactive
COc1ccc(C(=O)O)cc1N1C(=O)Nc2ccccc2N1O	GRK2 inh 78 | GRK2 inh confirm inactive | Aptamer quench SP inactive
Cc1cc(C)c(C)c(S(=O)(=O)N2C(=S)NC(=O)C2CC(C)C)c1C (stereo not drawn)	GRK2 inh 96.0 | GRK2 inh confirm inactive | Aptamer quench SP inactive
Oc1ccc(/C=C/c2ccc3cccc(O)c3n2)cc1Br	GRK2 inh 47 | GRK2 inh confirm inactive | Aptamer quench SP inactive
COc1cccc(-c2nnc(NC(=O)c3ccc(Cl)s3)o2)c1	GRK2 inh 52.0 | GRK2 inh confirm inactive | Aptamer quench SP inactive
O=C1CC(c2cccc(Cl)c2)CC(O)=C1C=Nc1cccc(Cl)c1 (stereo not drawn)	none
CC(C)CNS(=O)(=O)c1ccc(CCC(=O)N2CCOCC2)cc1	none
COc1cc(/C=C/C(=O)Nc2ccc3nc4n(c(=O)c3c2)CCCC4)cc(OC)c1OC	GRK2 inh 92 | GRK2 inh confirm inactive | Aptamer quench SP inactive
CCn1c(C)c(C(C)=O)c(N2CCN(c3ccccc3)CC2)nc1=S	none
C#CCOCCOCCOCCNc1nc(N2CCN(C(=O)[C@H](CCCCN)n3cc([C@@H](N)CO)nn3)CC2)nc(N2CCN(C(=O)[C@H](Cc3ccc(O)cc3)n3cc([C@@H](N)CC(C)C)nn3)CC2)n1	none
COc1ccc(CCNCC(C)c2ccccc2)cc1 (stereo not drawn)	none | GRK2 inh confirm inactive | Aptamer quench SP inactive
C#CCOCCOCCOCCNc1nc(N2CCN(C(=O)[C@H](C)n3cc(CCCN=C(N)N)nn3)CC2)nc(N2CCN(C(=O)[C@H](C)n3cc(CCCN=C(N)N)nn3)CC2)n1	none (no result: GRK2 inh)
O=C(Nc1ccc(F)cc1)N1CCN(c2ncccn2)CC1	GRK2 inh 94 | GRK2 inh confirm inactive | Aptamer quench SP inactive
O=c1nc(Nc2ccc(Br)cc2)sc2ccc([N+](=O)[O-])cc12	GRK2 inh 42 | GRK2 inh confirm inactive | Aptamer quench SP inactive
COc1cc2c(cc1OC)C(C)N(C(=O)c1cccs1)CC2 (stereo not drawn)	GRK2 inh 81 | GRK2 inh confirm inactive | Aptamer quench SP inactive
CN(C(=O)c1ccccc1C(=O)OCC(=O)c1ccccc1)c1ccccc1	GRK2 inh 75 (no result: MEKK2 WT-MEK5, MEKK3 PB1 HTS, MEKK2 mut-MEK5) | GRK2 inh confirm inactive | Aptamer quench SP inactive
Cc1ccc(S(=O)(=O)N(CC(=O)N(C)C)c2cccc([N+](=O)[O-])c2)cc1	none
CCOC(=O)C1(Cc2cccc(F)c2)CCN(CC(O)CO)CC1 (stereo not drawn)	GRK2 inh 78 | GRK2 inh confirm inactive | Aptamer quench SP inactive
O=C(/C=C/c1ccccc1)NNC1=NS(=O)(=O)c2ccccc21	none
CC(=O)Nc1nc2c(ccc3ccccc32)s1	none | GRK2 CP2 inactive | FAM quench SP inactive
CCOC(=O)c1cccc(NC(=O)CNC(=O)C2CCCCC2)c1	GRK2 inh 54 | GRK2 inh confirm inactive | Aptamer quench SP inactive
CN(C)S(=O)(=O)c1ccc(Nc2nc(C3CC3)nc3c2nnn3Cc2ccccc2Cl)cc1	GRK2 inh 77.0 | GRK2 CP2 inactive | FAM quench SP inconclusive
CN(C)CCCn1c(SCc2c(Cl)cccc2Cl)nnc1-c1ccncc1	GRK2 inh 44.0 | GRK2 CP2 inactive | FAM quench SP inactive
C=CCN1C(=O)c2ccc(C(=O)N(CCC)CC(=O)Nc3ccccc3C)cc2C1=O	GRK2 inh 99 (no result: MEKK2 WT-MEK5, MEKK3 PB1 HTS, MEKK2 mut-MEK5) | GRK2 inh confirm inactive | Aptamer quench SP inactive
O=C(Nc1cccc(NC(=O)c2ccc(-c3ccc(Br)cc3)o2)c1)c1ccccc1	GRK2 inh 90.0 | GRK2 inh confirm inactive | Aptamer quench SP inactive
CCOCCCNC(=O)C1(O)c2cc(Br)ccc2NC(=O)N1c1ccc(OCC)cc1 (stereo not drawn)	GRK2 inh 61 | GRK2 inh confirm inactive | Aptamer quench SP inactive
O=S(=O)(NC1CC(NS(=O)(=O)OCC(Cl)(Cl)Cl)C2CCCCC12)OCC(Cl)(Cl)Cl (stereo not drawn)	GRK2 inh 74 | GRK2 inh confirm inactive | Aptamer quench SP inactive
Cc1cc2nsnc2c(S(=O)(=O)NCC(=O)O)c1C	none
COc1ccc(CC2S/C(=N/N=C/c3ccc(O)cc3)NC2=O)cc1 (stereo not drawn)	GRK2 inh 100 | GRK2 inh confirm inactive | Aptamer quench SP inactive
Cc1cccc(NCC(=O)N/N=C\c2cccc(Oc3ccccc3)c2)c1	none
O=C1c2cc(Cl)ccc2OC2(CCNCC2)C12CC(c1ccccc1)=NO2 (stereo not drawn)	none
COc1ccc(CCC(=O)NCc2ccccc2Cl)cc1OC	none
O=C(N/N=C/c1cccnc1)c1cccc(NC(=O)c2ccc(Cl)cc2)c1	none | GRK2 inh confirm inactive | Aptamer quench SP inactive
NC(=S)N1OC[C@@H]2COc3ccc4ccccc4c3[C@@H]21	GRK2 inh 65 | GRK2 inh confirm inactive | Aptamer quench SP inactive
Cc1cccc(NC(=O)c2nc[nH]c2C(=O)N[C@H](C)c2ccccc2)c1	none (no result: MEKK2 WT-MEK5, MEKK3 PB1 HTS, MEKK2 mut-MEK5)

Screening results (PubChem)
